The text below walks through data of PubChem BioAssay.

A number with no mark means an inactive call. Active and inactive are the calls of the source. No stated cut-off is given here; in the data, active means fold change permeability below about 0.7 or above about 1.3; inactive means in between.

A short description of the assay: modulators of brain endothelial barrier permeability, primary screen, cell-based, FITC-avidin fluorescence, HTS (AID 1963498). Further: test concentration not given here. The conditions noted are these: actives lie on both sides.
Turning to `N[C@@H](CC(=O)O)C(=O)O`, the fold change permeability is 1. `Cc1cn([C@H]2C=C[C@@H](CO)O2)c(=O)[nH]c1=O`: the fold change permeability is 1.2. In the case of `C=C(C)C1CC=C(C(=O)O)CC1` (stereo not drawn) it was 0.9; in that of `O=c1oc(Cl)c(Cl)c2ccccc12`, 1.4 (active); in that of `CC(C)C(=O)c1c(C(C)C)nn2ccccc12`, 1.3 (active). With `O=C(NCCO)c1cccc(-c2cc(Nc3ccc(OC(F)(F)F)cc3)ncn2)c1`, the fold change permeability was 1.4 (active).

`COc1ccc(OCC2c3cc(OC)c(OC)cc3CCN2C(=O)c2cccc(Cl)c2)cc1` (stereo not drawn): the fold change permeability is 1.6 (active). `COC(=O)C1=C(C)NC(C)=C([N+](=O)[O-])C1c1ccccc1C(F)(F)F` (stereo not drawn): the fold change permeability is 1.1. Take `O=C(c1ccc2c(c1)OCCO2)N1CCCCC1`: the fold change permeability is 1.2. In the case of `O=[N+]([O-])c1cccc2cn[nH]c12` it was 1.

With `CN1CCC(=C2c3ccccc3CCn3c(C=O)cnc32)CC1`, the fold change permeability is 1. In the case of `O=C(O)C1=CCCNC1` it was 1. Consider `COc1ccc(-c2cc(=O)c3c(O)c(OC)c(OC)cc3o2)cc1O`, for which the fold change permeability was 1.6 (active).

With `Cc1ccc(/C=N\NC(=O)c2n[nH]c3c2CCCC3)cc1`, the fold change permeability was 1.1. As to `Cn1c(CNc2ccc(C(=N)N)cc2)nc2cc(C(=O)N(CCC(=O)O)c3ccccn3)ccc21`, the fold change permeability was 1.1. Consider `O=c1ccc2ccc(O)c(O)c2o1`, for which the fold change permeability was 1.2. The figure for `CC(=O)N[C@H]1[C@H]([C@H](O)[C@H](O)CO)OC(C(=O)O)=C[C@@H]1N=C(N)N` is 0.9; for `O=C1Cc2c([nH]c3ccc(Br)cc23)-c2ccccc2N1` it is 0.7 (active).
